Hits are enriched below; roughly 19% of the tested compounds scored in any of these assays.
TDP1 cell CPT = growth inhibition of DT40 Tdp1-/-;hTDP1 cells with camptothecin (screen for TDP1 inhibitors); chicken DT40 Tdp1-/-;hTDP1 cells + 20 nM CPT, ATP luminescence, 48 h; Potency, µM (top dose mostly 46.2 µM), for inactives: top-dose activity change, negative = growth inhibition, most hits filed as inhibitors; 420,000 compounds, 12% hits; also: potency is read from the fitted curve at half-maximal effect; nearly all actives have a fitted effect of over 55% in size
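Chicken DT40 Tdp1-/- cells stably complemented with human TDP1 were seeded at 400 cells/well in medium containing 20 nM camptothecin, exposed to pin-transferred compounds, and grown at 37 °C for at least 48 hr. Viability was read as ATP luminescence.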
TDP1 cell noCPT = qHTS for Inhibitors of human tyrosyl-DNA phosphodiesterase 1 (TDP1): qHTS in cells in absence of CPT; DT40 Tdp1-/- hTDP1 cells, no CPT, ATP luminescence, 48 h; Potency, µM (doses to about 46.2 µM), for inactives: at the highest dose activity change, negative = growth inhibition, actives largely listed as inhibitors; 420,000 compounds, 15% hits; AID 686978, 2013; also: potency is read from the fitted curve at half-maximal effect; nearly all actives have a fitted effect of over 55% in size
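Seeded 400 DT40-hTDP1 cells/well (vehicle DMSO, no 20 nM CPT); pinned compounds; ≥48 hr at 37 °C; CellTiter-Glo luminescence as viability measure.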
IL1B secr inh = blocks inflammasome-driven IL-1 beta release. THP-1 LPS/ATP IL-1B secretion, AlphaLISA, 16 h; stronger effect = lower value. activity change, % at 57.5 µM. 360,000 compounds, 4.7% hits. AID 743279; in the data active = activity change below about -50%; inconclusive = mostly about -30% to -49%
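Secreted IL-1B measured by AlphaLISA bead assay after 16 h compound exposure of THP-1 cells; compounds (final up to 57.5 uM) added 1 h before LPS (250 ng/mL) and ATP (1.25 mM) stimulation; lower signal means less secretion.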
ELG1 repair inh = inhibitors of ELG1-dependent DNA repair in HEK293T cells; HEK293T ELG1-luciferase reporter, luminescence, 16 h; DNA damage induced by 5-fluorouridine; Potency, µM (doses to about 46.1 µM), inactives show top-dose activity change, negative = inhibition, hits mostly inhibitors; 330,000 compounds, 2.3% hits; also: potency is read from the fitted curve at half-maximal effect; nearly all actives have a fitted effect of over 55% in size
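Cells (2,000 per well) received 5-fluorouridine plus test compound or DMSO and were incubated 16 hr at 37 °C, 5% CO2. Luciferase activity was read by luminescence 30 min after ONE-Glo addition; signal suppression marked inhibition of damage-induced ELG1 function.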
HT1080 IDH1KD tx = kills HT-1080 cells with IDH1 knockdown; HT-1080 IDH1 knockdown viability, ATP luminescence, 48 h; Potency, µM (top dose mostly 46.1 µM), inactives show at the top dose activity, negative = toxicity, usual class: cytotoxic; 360,000 compounds, 2% hits;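 also: potency is read from the fitted curve at half-maximal effect; 0% = DMSO wells and -100% = cell-free medium wells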
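Viability of IDH1-knockdown HT-1080 fibrosarcoma cells was assessed by CellTiter-Glo after 48 h at 37 °C with titrated compound; concentration-effect curves were classified by fit quality and response size.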
HT1080NT lethal = kills 2HG-producing HT-1080-NT fibrosarcoma cells. HT-1080-NT fibrosarcoma viability, CellTiter-Glo ATP luminescence, 48 h. Potency, µM (doses to about 46.1 µM), without a hit: at the highest dose activity, negative = less viability, hits mostly cytotoxic. 360,000 compounds, 1.6% hits. AID 686970;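 also: NT is the 2HG producing partner of a matched IDH1 knockdown line; potency is read from the fitted curve at half-maximal effect; 0% = DMSO-treated cells and -100% = media-only wells without cells; nearly all actives have a fitted effect of over 55% in size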
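Luminescent CellTiter-Glo readout after 48 hours of compound exposure at 37 degrees C defined viability of HT-1080-NT cells. Activity was normalized to DMSO wells and cell-free media wells; concentration-response curves were fitted and assigned curve classes.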
Numbers without * were called inactive; i = inactive; ? = inconclusive; · = no result given; ! = a repeat was not active; [ ] = remark or other dose. Unless noted, calls follow the shape of the dose curve; as a rule, active = well fitted curve in the direction sought with a large enough effect; inconclusive = small, poorly fitted or top-dose-only effect, or another doubt; inactive = no such curve, though single readings can be large; an effect the other way counts as inactive or inconclusive. Unless noted, % is scaled to controls: 0 for no effect and ±100 for the full control effect.

SMILES	TDP1 cell CPT	TDP1 cell noCPT	IL1B secr inh	ELG1 repair inh	HT1080 IDH1KD tx	HT1080NT lethal
COc1ccccc1C(=O)Nc1ccccc1OCc1cc(=O)n2cc(C)sc2n1	-10%	?	·	·	·	·
O=C(NNC(=S)NC(=O)c1cccnc1)c1ccccc1	?	23µM*	42	2%	-29%	-3%
CC(=O)Nc1ccc(S(=O)(=O)NC2(C(F)(F)F)C(=O)Nc3c2c(=O)[nH]c(=O)n3-c2cccc(Cl)c2)cc1 (centres undefined)	5%	3%	·	·	·	·
COC(=O)[C@H](CCSC)NC(=O)Cn1cc(C)c(=O)[nH]c1=O	-5%	-7%	24	·	0%	1%
O=C(CC1C(=O)NCCN1Cc1ccc(-c2ccccc2)cc1)NCCOc1cccnc1 (centres undefined)	?	16µM*	-3	?	-11%	-10%
Cc1cc(C)c2cc(C#N)c(N3CCCC3)nc2c1	-14%	?	-9	3%	-1%	1%
CCCC(C(=O)NC1CCCC1)N(Cc1ccccc1Cl)C(=O)c1snc(C(N)=O)c1N (centres undefined)	-25%	-19%	?	-16%	?	?
CC(/C=C/c1ccc2c(c1)OCO2)=N/NC(=O)c1ccc(C)nc1	?	23µM*	i	-30%	-26%	-19%
COc1cccc(C2c3[nH]c4ccccc4c3CCN2Cc2cnc(C)s2)c1OC (centres undefined)	?	15µM*	-8	?	?	?
COc1ccc2nc(N3C(=O)C(O)=C(C(=O)c4ccco4)C3c3ccc(C)o3)sc2c1 (centres undefined)	-17%	18µM*	52	17%	-28%	-26%
COc1ccccc1NC(=O)NCc1ccco1	-16%	?	-68*	19%	-26%	3%
COc1ccccc1CNC(=O)c1ccc(N2CCCC2)c(NC(=O)NCCC(C)C)c1	-18%	-21%	·	·	·	·
COc1ccc(NC(=O)COc2ccc(N(C)S(=O)(=O)c3ccc(C)cc3)cc2)cc1	?	?	?	?	-7%	-12%
O=C(/C=C/c1cn(-c2ccccc2)nc1-c1ccccc1)Nc1ccc(C(=O)O)cc1	?	?	-2	?	23µM*	?
Cc1ccc(Cn2c(C)c3cnn(CC(=O)O)c(=O)c3c2C)cc1	-25%	2%	·	·	·	·
Cc1nc(SCC(=O)NCc2ccco2)[nH]c(=O)c1C	23µM*	-20%	39	5%	-20%	?
O=c1c2cc3c(cc2nc2sc(Nc4cccc([N+](=O)[O-])c4)nn12)OCO3	-12%	-7%	·	·	·	·
Cn1c2ccccc2c2cc(/C=C(\NC(=O)c3ccccc3)C(=O)O)ccc21	11%	-9%	18	-10%	-1%	-11%
CCOC(=O)N1CCN(Cc2cn[nH]c2-c2cc3ccccc3o2)CC1	-17%	-8%	?	?	-5%	-2%
CCN(CC)C(=O)CSc1nc(COc2ccccc2)nc2ccccc12	-40%	?	0	23µM*	-11%	-12%
CCCn1c(CNc2ccc(Br)cc2)nc2ccccc21	23µM*	?	-28	-15%	-7%	1%
Cn1cnnc1SCC(=O)NCc1ccccc1	-2%	1%	11	17%	18%	17%
O=C(/C=C/c1ccccc1)CC(O)(c1ccccc1)C(F)(F)F (centres undefined)	16µM*	11µM*	-99*	?	10µM*	13µM*
O=Cc1ccc(I)cc1	1.6µM*	4µM*	·	·	·	·
Cc1ccc(NC(=O)c2oc3ccc(S(=O)(=O)N4CCC5(CC4)OCCO5)cc3c2C)cc1C	8.2µM*!	?	0	6.5µM*	-5%	-2%
SMILES	TDP1 cell CPT	TDP1 cell noCPT	IL1B secr inh	ELG1 repair inh	HT1080 IDH1KD tx	HT1080NT lethal
O=C(Nc1ccc(Br)cn1)c1cccc2ccccc12	2.1µM*	2.1µM*	-9	·	5.8µM*	2.9µM*
Cc1ccc(CN2C(=O)N/C(=C\c3cccn3-c3cccc(C(=O)O)c3)C2=O)cc1	8.2µM*	7.3µM*	38	-5%	-7%	-1%
Cc1cc(OCc2cc(C(=O)NCCN3CCCCC3CO)no2)cc(C)c1Cl (centres undefined)	?	?	-62*	-9%	?	?
CCOC(=O)C1(Cc2cccc(OC)c2)CCN(Cc2ccc(OC)c(OC)c2)CC1	?	21µM*	-22	?	-21%	?
COc1cccc(Nc2ncc3ncc(=O)n(CCC#N)c3n2)c1	-6%	-11%	·	·	·	·
CCCc1cc(=O)oc2c(C)c(OCC(=O)c3ccc(N4CCCC4)cc3)ccc12	?	18µM*	6	6%	7%	12%
Cc1cccc([C@@H]2[C@@H]3C(=O)N(Cc4ccccc4)C(=O)[C@@H]3[C@]3(C)C(=O)N(c4ccc(C(F)(F)F)cc4)C(=O)N23)c1	?	?	?	?	-14%	?
O=S(=O)(N/N=C1\CC(c2ccccc2)Oc2ccccc21)c1ccccc1 (centres undefined)	-13%	-13%	-27	0%	-11%	-9%
COc1ccc(Cl)cc1C(=O)NCc1nc(-c2cccc(C)c2)no1	?	-26%	·	·	·	·
COc1ccc(C)cc1NC(C)C(=O)c1c[nH]c2ccccc12 (centres undefined)	-14%	?	·	·	·	·
CC(=O)N1CCc2cc(S(=O)(=O)Nc3cccc(C(F)(F)F)c3)ccc21	18µM*	21µM*	-4	?	?	-6%
O=C(OCC(=O)N1CCN(C(=O)c2ccco2)CC1)c1cn(-c2ccccc2)nc1-c1ccccc1	?	?	-62*	?	-3%	-1%
O=C(c1ccccc1)c1cc([N+](=O)[O-])ccc1N1CCOCC1	0.73µM*	0.82µM*	31	?	0.73µM*	1µM*
COc1cccc(-c2csc(N3CCN(C(=S)Nc4cccc(C)c4)CC3)n2)c1	-29%	?	?	?	-14%	-22%
COc1ccccc1C(OC(=O)c1cccs1)C(=O)NCc1ccco1 (centres undefined)	18µM*	?	-6	-2%	11%	7%
CCN(CC)S(=O)(=O)c1ccc(N2CC(C(=O)NCc3ccco3)CC2=O)cc1 (centres undefined)	-9%	-24%	5	·	0%	-5%
COCCNc1nc(Oc2cccc3ccccc23)c2sccc2n1	12µM*	16µM*	14	·	?	?
O=C(NNC(=O)c1ccccn1)c1ccc(OC(F)F)cc1	5.8µM*	4.6µM*	51	-13%	21µM*	?

Bioassay records deposited in PubChem BioAssay by National Center for Advancing Translational Sciences (NCATS).
